High-throughput results: PubChem BioAssay, several laboratories
Compounds with a hit are over-represented: about 2.1% of the library has one in this group of screens.
PfHsp40 rescue: rescue of yeast from PfHsp40 toxicity, primary screen, S. cerevisiae, ATP luminescence; 0.68% of 340,000 active; S. cerevisiae expressing PfHsp40, growth rescue; growth rescue, % at 12.5 µM; AID 504582, 2011; in the data active = growth rescue above about 28%, passing the limit was not always enough;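 note: yeast W303a lacking pdr1 and pdr3 grown in galactose medium; growth measured after three days at 30 °C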
CCHF vOTU inh: CCHFV vOTU protease inhibitors, primary screen, biochemical, Pep-AMC substrate, fluorescence | 0.55% of 370,000 active | Crimean-Congo hemorrhagic fever virus L polyprotein viral ovarian tumor (vOTU) protease … | AID 651958, 2012 | inhibition, % at 11.5 µM; in the data active = inhibition above about 30%; note: 0% = vehicle wells with enzyme and 100% = no enzyme wells
PrPC surface inh: inhibitors of human cell surface prion protein PrPC, primary screen, cell-based, TR-FRET | Major prion protein (Homo sapiens), P04156 | TR-FRET read-out | inhibition, % at 13.8 µM | 0.43% of 370,000 active; in the data active = inhibition above about 24%; note: 0% = median of the test wells and 100% = reference compound wells
Sa RN4220 lethal: growth inhibition of S. aureus RN4220, primary screen, OD600. 16 h. inhibition, % (concentration not given with the values). 0.33% of 330,000 active. AID 1259311, 2017; in the data active = inhibition above about 85%;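 note: plate controls were untreated cells for no effect and reference antibiotic for full effect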
PrP UTR inh: inhibition of PrP 5' UTR reporter expression | cell-based PrP 5' UTR mRNA reporter, plate reader | inhibition, % (no concentration beside the values) | 0.35% of 340,000 active | AID 488862, 2010; in the data active = inhibition above about 52%; note: 0 = median of the neutral control wells
ugtP null kill: growth inhibition of ugtP-null S. aureus, primary screen, RN4220 ugtP deletion, OD600; 16 h; 0.54% of 330,000 active; AID 1259309, 2017; growth inhibition, % (no concentration beside the values); in the data active = growth inhibition above about 68%;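 note: plate controls were untreated wells for no effect and antibiotic for full effect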
* hit, by the source's call; ? = inconclusive; . = not tested or not shown.

SMILES	PfHsp40 rescue	CCHF vOTU inh	PrPC surface inh	Sa RN4220 lethal	PrP UTR inh	ugtP null kill
Cc1ccc(NS(=O)(=O)c2ccc3[nH]c(=O)sc3c2)cc1	-1	-2	4	-9	-2	100*
O=c1c2ccccc2nc(/C=C/c2ccc3c(c2)OCO3)n1-c1cccc(O)c1	1	18	-6	96*	-15	93*
CCCc1ccc(C(C)NC(=S)NCc2ccc(F)cc2)cc1 (stereo unspecified)	-1	14	2	-11	-8	-21
Cc1cc(C)cc(NC(=O)CSc2ccc(-c3ccccn3)nn2)c1	?	-16	5	2	-1	0
COc1ccc(-n2c(SCc3cccnc3)nc3c(c2=O)SCC3)cc1OC	0	-6	-3	1	-14	-3
CCCCNC(=O)C1CCCN1S(=O)(=O)c1cccc2cccnc12 (stereo unspecified)	.	.	.	1	.	-2
CCOc1ccc(N/N=C(/C#N)C(N)=O)cc1	363*	9	-18	.	-36	.
CC1=C(C(=O)O)N2C(=O)C(NC(=O)c3nn(C)c(C)c3Cl)C2SC1 (stereo unspecified)	1	9	-3	19	1	23
NC(=O)C1=CC(c2ccc(C(F)(F)F)cc2)CC(OCCCCO)O1 (stereo unspecified)	.	.	.	8	.	-7
Cn1c(=O)c(C(=O)NNC(=O)c2ccccc2Cl)c(O)c2ccccc21	82*	-9	-5	20	-13	-7
COc1cccc(/C=C2\SC(=S)N(CCC(=O)NNC(=O)c3ccccc3OC)C2=O)c1	-1	-6	2	4	-13	-1
COc1ccc(-c2csc(NC(=O)c3ccc(S(=O)(=O)N4CCc5ccccc5C4)cc3)n2)cc1	-1	-14	0	-2	-3	4
Nc1c2c(nc3ccc(Br)cc13)N(c1ccccc1)CC2	1	8	-5	21	-10	47
COc1cc(Br)cc(C=NNC(=O)Cc2ccccc2)c1O	.	.	.	7	.	9
O=C(CCSc1ccc(Cl)cc1)c1ccco1	0	-4	6	2	-12	84*
C=CC(n1cncn1)C(O)(c1ccccc1)c1ccccc1 (stereo unspecified)	146*	-4	-3	8	-20	-1
COc1ccccc1N=Cc1c(C)[nH]n(-c2ccc(C)cc2C)c1=O	58*	-4	6	2	-16	-2
O=C(CN1C(=O)CC(c2ccccc2)=Nc2ccccc21)NCc1ccccc1	119*	-4	-4	8	-17	5
O=C(N/N=C/c1c(O)n(-c2ccc(Cl)cn2)c(=O)c2ccccc12)c1ccncc1	29*	-4	-9	2	-3	-14
Fc1ccc(-c2cc(C(F)(F)C(F)F)[nH]n2)cc1	.	0	0	-1	.	86*
COc1ccc(C(=O)NNC2=C(C(=O)C(F)(F)F)CCC2)cc1	1	7	1	1	-11	97*
Cc1ccc2c(c1)NC(=O)[C@@]1(C)C(c3ccccc3)C3COc4ccc(Cl)cc4C3N1C2=O (stereo partly specified)	.	.	.	-11	.	3
Cc1ccc(C=NNC(=O)c2ccncc2)o1	.	.	.	7	.	5
COc1ccccc1CNC(=O)CSc1ccc(-c2ccccn2)nn1	314*	-1	-1	3	-16	7
COc1ccc(/C=C2/SC(=O)N(NS(=O)(=O)c3ccccc3)C2=S)cc1OC	35*	6	-7	48	-7	0
SMILES	PfHsp40 rescue	CCHF vOTU inh	PrPC surface inh	Sa RN4220 lethal	PrP UTR inh	ugtP null kill
C=C(C)Cn1c(SCC(=O)NN=Cc2ccccc2)nc2ccccc2c1=O	.	.	.	2	.	-7
CC(=NNc1ncc(Cl)cc1Cl)c1ccc(C#N)cc1	.	.	.	-11	.	2
CCOc1cccc(C(=O)NC(=S)Nc2ccc(N3CCN(CC)CC3)cc2)c1	-1	-6	-2	2	-34	94*
O=C(Sc1cccc2cccnc12)c1ccc(F)cc1	.	0	28*	33	.	-1
CC[n+]1c(C)sc2c(C)cc(C)cc21	0	10	1	2	-6	8
CC(=NNC(=O)c1nn(C)cc1Br)c1cccc(NC(=O)C(C)(C)C)c1	.	.	.	-1	.	3
Nc1ncnc(N)c1N=Nc1ccccc1	0	17	-21	15	-15	7
COc1ccccc1NC(CC(=O)c1ccccc1)C(=O)OCC(=O)c1ccc(C)cc1 (stereo unspecified)	-1	-16	0	6	-163	84*
Cc1ccc(NC(=O)c2cc(-n3cnnc3)ccc2Cl)cc1	0	7	2	1	-15	5
CC(=O)OCC1=C(C(=O)O)N2C(=O)[C@@H](NC(=O)CSc3ccncc3)[C@H]2SC1	-1	10	-6	100*	-9	99*
CCCCCOCC1CC(CC(C)=NNC(N)=S)C(=O)O1 (stereo unspecified)	.	.	.	5	.	5
Cc1cc(C)c(S(=O)(=O)Nc2cc(SCC(=O)O)c(O)c3ccccc23)cc1C	.	.	.	16	.	11
Fc1ccc(Nc2nc(N/N=C/c3ccco3)nc(N3CCCCC3)n2)cc1	102*	18	0	.	-11	.
CC1([N+](=O)[O-])COP(=O)(Nc2cccc(F)c2)OC1 (stereo unspecified)	-3	10	-1	.	-16	.
Cc1ccc(-c2nc(-c3ccccc3)no2)c(Cl)c1	-1	7	-1	0	65*	11
O=C(CSc1nc2ccccc2s1)N/N=C/c1cc([N+](=O)[O-])ccc1O	190*	-1	6	.	-20	.
ClC(Cl)(c1nnnn1-c1ccccc1)c1nnnn1-c1ccccc1	13	-4	6	100*	-18	100*
Cc1cccc(OCc2nc(C#N)c(NCc3ccc4c(c3)OCO4)o2)c1	29*	24	8	0	-8	-14
C=CC1=C(C(=O)O)N2C(=O)C(NC(=O)C(=NOCC(=O)O)c3csc(N)n3)C2SC1 (stereo unspecified)	.	.	.	93*	.	99*
COC(=O)CC1=C(C(=O)OC)C2(C(=O)N(C)c3ccccc32)C(C#N)=C(N)O1 (stereo unspecified)	0	7	-8	98*	-28	98*
CC(C)[C@H]1C=C(C(=O)O)O[C@@H](OCCCCO)C1	56*	-2	-9	.	-5	.
NC(=O)CSc1nc2c(c(=O)n1-c1ccccc1)C1(CCCCC1)Cc1ccccc1-2	0	5	-1	-7	-11	90*
CCN1C(=O)C2C(c3ccc(-c4ccc5c(c4)OCO5)c(OC)c3)N[C@@](CC(C)C)(C(=O)OC)C2C1=O (stereo partly specified)	.	.	.	4	.	7
